# From PubChem
# Rango release inh = inhibition of RanGTP-driven Rango-importin beta dissociation; O95149+P62826; Biochemical FRET Rango-importin beta, RanGTP-induced dissociation; Potency, µM (series often up to 46.1 µM), for inactives: at the highest dose activity change, negative = inhibition; 340,000 tested, 0.071% active; AID 540253; further: potency means the concentration at half of the fitted maximal effect; % of control where 0% means no effect; nearly all actives have a fitted effect of over 45% in size
#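 Recombinant Rango FRET biosensor (EYFP–snurportin 1 IBB–cerulean CFP10) at 0.1 uM premixed with 0.25 uM importin beta in PBS, 1 mM DTT, 0.02% Tween-20, 0.1% BSA. Compound added 5 min; RanGTP-RCC1 (0.6 uM Ran, 2 mM GTP, 0.2 uM RCC1) then triggers release, read at 45 min.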
# Rango-impB inh = prevents formation of the Rango-importin beta complex; Q14974; Rango CFP/YFP FRET sensor + importin beta, 45 min; Potency, µM (doses to about 92.2 µM), for the others: at the top dose inhibition of complex formation; 340,000 tested, 0.031% active; AID 540263;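 further: potency means the concentration at half of the fitted maximal effect; 0% = DMSO wells and 100% = buffer wells lacking importin beta; nearly all actives have a fitted effect of over 15% in size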
#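 Inhibition scored from the CFP 486 nm/YFP 530 nm FRET ratio 45 min after adding 0.125 microM importin beta to 50 nM Rango biosensor preincubated 5 min with compound (room temperature, PBS with DTT, Tween-20, BSA). No-importin wells as positive control.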
# CBFb-RUNX1 inh = inhibitors of human CBF-beta and RUNX1 interaction | Q01196+Q13951 | AlphaScreen CBFb-His/RUNX1-biotin binding, biochemical | Potency, µM (highest dose often 59.8 µM), inactives show at the highest dose activity, negative = inhibition, most hits filed as inhibitors | 230,000 tested, under 10 active | AID 1477; active means well fitted curve in the direction sought with a large enough effect; inconclusive means small, poorly fitted or top-dose-only effect, or effect the other way, or another doubt; inactive means no such curve, though single readings can be large or run the other way; further: % of control where 0% means no effect
# Target sequence (Q01196 whole entry, looked up): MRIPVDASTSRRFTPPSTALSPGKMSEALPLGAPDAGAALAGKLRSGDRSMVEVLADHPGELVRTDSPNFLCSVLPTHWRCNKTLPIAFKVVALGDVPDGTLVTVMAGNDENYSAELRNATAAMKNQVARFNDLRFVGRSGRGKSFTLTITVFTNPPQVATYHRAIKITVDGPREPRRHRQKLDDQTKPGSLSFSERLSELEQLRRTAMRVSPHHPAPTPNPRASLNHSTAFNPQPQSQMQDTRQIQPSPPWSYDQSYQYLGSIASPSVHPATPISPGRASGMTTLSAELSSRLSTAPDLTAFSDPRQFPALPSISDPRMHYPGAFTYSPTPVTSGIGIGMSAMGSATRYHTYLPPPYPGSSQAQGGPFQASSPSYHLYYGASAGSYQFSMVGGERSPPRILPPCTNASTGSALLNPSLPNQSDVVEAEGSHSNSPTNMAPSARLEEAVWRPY
# Target sequence (Q13951 whole entry, looked up): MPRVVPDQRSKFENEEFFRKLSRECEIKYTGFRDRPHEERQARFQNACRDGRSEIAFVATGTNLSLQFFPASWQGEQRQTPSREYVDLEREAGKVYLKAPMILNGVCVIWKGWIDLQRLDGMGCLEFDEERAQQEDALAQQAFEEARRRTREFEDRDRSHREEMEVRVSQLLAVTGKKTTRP
#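 CBFb-His/RUNX1-biotin, 30 nM each, preincubated 20 min RT; compound 15 min RT; Ni + streptavidin beads 50 ng each, 90 min RT; AlphaScreen read.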
# ClpP mod = qHTS Assay for Activators of ClpP; 340,000 tested, 1.9% active; ATP-dependent Clp protease proteolytic subunit (Bacillus subtilis (strain 168)), P80244; AID 651965, 2013; purified B. subtilis ClpP, FRET peptide cleavage, 20 min; Potency, µM (doses to about 57.5 µM), for the others: at the highest dose activity change, negative = active; active means well fitted falling curve with a large enough effect; inconclusive means small, poorly fitted or top-dose-only effect; inactive means no such curve, though single readings can be large or run the other way; further: potency means the concentration at half of the fitted maximal effect; the source files actives as falling curves though it sought activators and does not explain the sign; nearly all actives have a fitted effect of over 65% in size
#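 Purified B. subtilis ClpP, 10 microg/mL final in Tris/HCl pH8 with KCl, BSA, glycerol and Tween-20, cleaved an Abz/nitrotyrosine-quenched decapeptide. Fluorescence (ex 320, em 430) was read at 0 and 20 min at room temperature. Delta was normalized to 5.8 microM ADEP and DMSO/no-enzyme controls.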
# MBNL1 CUG block = inhibitors of human MBNL1 binding to CUG repeat RNA; Q9NR56; TR-FRET MBNL1-His/biotin-(CUG)12 binding, 665/545 ratio; Potency, µM (doses to about 57.5 µM), without a hit: at the top dose activity change, negative = inhibition, usual class: inhibitors; 280,000 tested, 0.036% active; active means well fitted inhibition curve with a large enough effect in the signal ratio, with a control signal flat, not every such curve was filed as active; inconclusive means small, poorly fitted or top-dose-only effect, or effect the other way, or a change in a side signal; inactive means no such curve, though single readings can be large or run the other way; the % refers to the signal ratio; further: potency means the concentration at half of the fitted maximal effect; on the % scale 0 is the no-effect control and ±100 the full control effect
#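 Inhibition of protein-RNA binding appears as loss of TR-FRET between terbium anti-His antibody on MBNL1-His and streptavidin-XL665 on biotin-(CUG)12. Activity is normalized to buffer-only and uninhibited-complex controls.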
# * hit, by the source's call; u = inconclusive; x = no result given. This excerpt belongs to a sample that is enriched for hits. Unless noted, the call rests on the fitted dose curve.
SMILES,Rango release inh,Rango-impB inh,CBFb-RUNX1 inh,ClpP mod,MBNL1 CUG block
O=C(CCN=C1NS(=O)(=O)c2ccccc21)OCc1nnc(-c2ccc([N+](=O)[O-])cc2)o1,1%,1%,x,28µM*,x
Cc1ccc(-c2cc(C(F)F)nc(NCc3cccnc3)n2)cc1,-8%,2%,-4%,14µM*,-2%
CSCCC(N)C(=O)O (stereo unspecified),x,x,1%,x,x
C[n+]1c(/C=C/c2ccc(N)cc2)sc2ccccc21,x,x,x,-6%,x
Cc1cc(F)ccc1S(=O)(=O)Nc1ccccc1C(=O)NCc1ccccn1,13%,0%,4%,x,-7%
COc1ccc(Cn2c(C)nc3c(c2=O)c2nc4ccccc4nc2n3Cc2ccco2)cc1,34%,u,x,u,x
COc1cc(-c2nc(Cn3nnc(C(=O)Nc4ccccc4)c3C)c(C)o2)cc(OC)c1OC,x,x,x,28µM*,x
O=C(C1=NN(c2ccccc2)C2C(=O)N(c3cccc(Cl)c3)C(=O)C12)c1ccccc1 (stereo unspecified),u,u,u,18µM*,3%
O=C(Nc1ccccc1)c1nc[nH]c1C(=O)NCc1ccccc1,-2%,1%,x,1%,x
CC(C)CC(=O)Nc1nc(-c2ccc(S(=O)(=O)N3CCOCC3)cc2)cs1,-2%,1%,x,32µM*,30%
COCc1cc(C)nc(N2CCNCC2)c1C#N,2%,4%,-1%,16µM*,2%
Cc1ccc(S(=O)(=O)Nc2ccc(Nc3nccn4c(-c5cccc(OC(F)(F)F)c5)cnc34)cc2)cc1,x,x,x,32µM*,x
O=C(COC(=O)c1ccc2[nH]c3c(c2c1)CCCC3)Nc1ccccc1,u,u,-1%,x,x
N#CCCn1cc(/C=C2\NC(=S)N(c3ccccc3)C2=O)c(-c2ccc(-c3ccccc3)cc2)n1,-16%,-1%,-15%,x,-3%
CC(CC(=O)Nc1cccc(Cl)c1)c1ccccc1 (stereo unspecified),-7%,1%,11%,14µM*,14%
CCOC(=O)c1cc2c3ccccc3n(CC)c2nc1N,3%,0%,-1%,16µM*,-1%
COc1cc2nc(N3CCCCC3)nc(NC3CCN(C)CC3)c2cc1OC,x,x,x,4%,x
COCCN(CCOC)Cc1cc(=O)oc2cc(C)cc(C)c12,x,x,x,-5%,x
COc1ccc(-c2nc(CCNC(=O)Cc3ccc(F)cc3)cs2)cc1,x,x,x,22µM*,x
CC(C)CN(Cc1c(O)ccc2c3c(c(=O)oc12)CCC3)CC(C)C,-25%,-1%,-1%,13µM*,1%
COC(=O)C1CSC(C(=O)OC)N1C(=O)Nc1ccc(Cl)cc1 (stereo unspecified),1%,1%,-1%,32µM*,4%
Cc1cc(C)n2nc(NCc3cccc(Br)c3)nc2n1,-8%,-2%,4%,14µM*,13%
CC1(C)Cc2cccc(OCC(=O)N3CCN(c4cccc(Cl)c4)CC3)c2O1,-6%,-1%,x,25µM*,x
COc1ccccc1N1CCN(S(=O)(=O)c2ccc(F)c(C(=O)Nc3ccc(C)c(F)c3)c2)CC1,x,x,x,0%,x
CCn1cc(C(=O)NCc2ccncc2)c(=O)c2cc(F)c(N3CCN(C(=O)c4ccco4)CC3)cc21,9%,-4%,-6%,x,-15%
SMILES,Rango release inh,Rango-impB inh,CBFb-RUNX1 inh,ClpP mod,MBNL1 CUG block
O=C(C(Cc1ccccc1)N1C(=O)C2C3C=CC(C3)C2C1=O)N1CCCCC1 (stereo unspecified),-3%,11%,0%,20µM*,-1%
CC(C)C(=O)Nc1ccc([N+](=O)[O-])cc1Br,21%,11%,-2%,35µM*,u
CCCN(CC(=O)Nc1cc(Cl)ccc1Cl)C(=O)/C=C/c1cc(OC)ccc1OC,-2%,u,x,u,x
NC(=O)[C@@H]1CCCN1Cc1c(C(=O)N2CCN(C3CCCCC3)CC2)nc2ccccn12,u,u,x,18µM*,2%
CCOc1ncccc1C(=O)OCC(=O)Nc1ccc(-c2nc3ccc(C)cc3s2)cc1,5%,-3%,17%,3.5µM*,4%
COc1ccc(-c2cc(C(F)(F)F)nc(NCCc3ccccc3)n2)cc1,x,x,x,4%,x
Cn1c(C(=O)NCc2ccccc2F)cc2oc3ccccc3c21,x,x,x,4%,x
CN(N=O)c1ccc(/C=C/c2ccnc3ccccc23)cc1,x,x,x,1%,x
CCCCOn1c(C)c(C(=O)OCC)c2c3nonc3ccc21,10%,-3%,x,18µM*,x
CCOc1ccc(C2Nc3c(C)cccc3-c3cc(C)nn32)cc1 (stereo unspecified),x,x,x,4%,x
Cc1ccc(SCC(=O)Nc2ccc(-c3nc4ccccc4[nH]3)cc2)cc1,u,-3%,-8%,25µM*,-3%
O=C(O)c1ccc2c(c1)OCCO2,9%,2%,3%,-1%,-2%
O=C(C[N+]1(CCO)CCOCC1)c1cccs1,x,x,x,0%,x
COc1ccc(S(=O)(=O)Nc2cc(C)ccn2)cc1,-2%,-1%,3%,14µM*,-1%
COc1ccc(CNC(=O)c2ccc(-c3ccccc3)cc2)cc1OC,-12%,0%,-4%,-1%,5%
CCOC(=O)CSc1ccc(-c2nc3ccccc3[nH]2)cn1,3%,0%,6%,32µM*,4%
Clc1ccc2oc(-c3cccnc3)nc2c1,0%,5%,7%,25µM*,-5%
